Results filed as inconclusive are left out. Activity calls are given as the source filed them. Unless noted, calls come from the whole dose curve; as a rule, active = well fitted curve in the direction sought with a large enough effect; inconclusive = small, poorly fitted or top-dose-only effect, or another doubt; inactive = no such curve, though single readings can be large; an effect the other way counts as inactive or inconclusive.
How the values were obtained:
[1] = Validation of Assay for Modulators of Lamin A Splicing (AID 1459; active = well fitted curve in the direction sought with a large enough effect in the signal ratio; the % refers to the signal ratio;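 note: cells exposed to compound for two days before reading; 0% is about no effect; ratio rise marks activators and ratio drop marks inhibitors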)
Method in brief: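 Dual-reporter HeLa S3 line (lamin A-EGFP minigene, DsRed2) treated with compounds 48 hrs, 0.5% DMSO final. Endpoint: EGFP/DsRed2 total intensity ratio from laser-scanning microplate cytometry.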

[2] = biological target: DNA repair nuclease/redox regulator APEX1 (Homo sapiens) (UniProt P27695); assay: qHTS Validation Assay for Inhibitors of the Human Apurinic/apyrimidinic Endonuclease 1 (APE1) (AID 1705;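 note: TAMRA fluorescence gain over two minutes as APE1 cuts a quenched THF abasic duplex; series mostly up to about 57 µM; % is set by controls: 0 for no effect and ±100 for the full control effect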)
Chain of DNA repair nuclease/redox regulator APEX1 (Homo sapiens) (P27695 whole entry, looked up): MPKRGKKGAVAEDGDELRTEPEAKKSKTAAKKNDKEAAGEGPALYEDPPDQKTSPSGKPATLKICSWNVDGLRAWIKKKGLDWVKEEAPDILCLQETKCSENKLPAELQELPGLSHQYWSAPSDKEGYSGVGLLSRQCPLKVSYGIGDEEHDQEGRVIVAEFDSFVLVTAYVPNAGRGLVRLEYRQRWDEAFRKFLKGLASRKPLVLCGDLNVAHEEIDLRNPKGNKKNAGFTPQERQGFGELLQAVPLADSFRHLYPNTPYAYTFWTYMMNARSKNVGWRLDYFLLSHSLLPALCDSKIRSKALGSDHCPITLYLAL
Method in brief: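 Substrate: 50 nM final fluorophore/quencher THF-abasic duplex. Enzyme preincubated with compounds 15 min, RT. Progress derived from fluorescence difference, third minus first kinetic read.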

[3] = Counterscreen for APE1 Inhibitors: Fluorescent Dye Displacement Validation Assay (AID 1707);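 note: plate controls were ThO with dsDNA and no compound for no effect and ThO without dsDNA for full effect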
Method in brief: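 Thiazole Orange (250 nM) bound to 50 nM TAMRA-labelled dsDNA with tetrahydrofuran abasic site; displacement by DNA-binding compounds lowers fluorescence. Buffer 50 mM Tris-HCl pH 7.5, 50 mM NaCl, 2 mM MgCl2, 0.01% Tween-20; endpoint read at 480/540 nm.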

[4] = biological target: Endonuclease 4 (Escherichia coli (strain K12)) (UniProt P0A6C1); assay: Counterscreen for APE1 Inhibitors: qHTS Validation Assay for Inhibitors of Endonuclease IV (AID 1708); note: % is set by controls: 0 for no effect and ±100 for the full control effect
Method in brief: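 E. coli EndoIV at 2 nM final, preincubated 15 min at room temperature with compound, then 50 nM TAMRA/BHQ-2 THF abasic-site duplex added. Buffer: 50 mM Tris-HCl pH 7.5, 50 mM NaCl, 2 mM MgCl2, 1 mM DTT, 0.01% Tween-20. Kinetic fluorescence increase, third minus first read.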

[5] = qHTS for differential inhibitors of proliferation of Plasmodium falciparum line 7G8 (AID 1815);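 note: potency is the fitted concentration of half-maximal effect; parasite growth measured after three days of incubation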
[6] = qHTS for differential inhibitors of proliferation of Plasmodium falciparum line GB4 (AID 1816); conditions: Potency: Plasmodium falciparum GB4 proliferation inhibition;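 note: potency is the fitted concentration of half-maximal effect; parasite growth measured after 72 h incubation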
[7] = qHTS for differential inhibitors of proliferation of Plasmodium falciparum line D10 (AID 1877);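 note: parasites grown with compound for 72 h before DNA staining; plate controls were vehicle wells for no effect and reference inhibitor wells for full effect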
[8] = qHTS for differential inhibitors of proliferation of Plasmodium falciparum line W2 (AID 1883); conditions: Potency: Plasmodium falciparum W2 proliferation inhibition;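 note: potency is the fitted concentration of half-maximal effect; parasites grown with compound for 72 h before lysis and staining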
[9] = qHTS for differential inhibitors of proliferation of Plasmodium falciparum line HB3 (AID 1886); conditions: Potency: Plasmodium falciparum HB3 proliferation inhibition;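 note: parasites grown with compound for 72 h before SYBR Green readout; plate controls were vehicle for no effect and reference inhibitor for full effect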
[10] = biological target: ATP-dependent DNA helicase Q1 (Homo sapiens) (UniProt P46063); assay: qHTS Validation Assay for Inhibitors of RecQ-Like Dna Helicase 1 (RECQ1) (AID 2353);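 note: plate controls were DMSO vehicle for no effect and enzyme-free control for full effect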
Chain of ATP-dependent DNA helicase Q1 (Homo sapiens) (P46063 whole entry, looked up): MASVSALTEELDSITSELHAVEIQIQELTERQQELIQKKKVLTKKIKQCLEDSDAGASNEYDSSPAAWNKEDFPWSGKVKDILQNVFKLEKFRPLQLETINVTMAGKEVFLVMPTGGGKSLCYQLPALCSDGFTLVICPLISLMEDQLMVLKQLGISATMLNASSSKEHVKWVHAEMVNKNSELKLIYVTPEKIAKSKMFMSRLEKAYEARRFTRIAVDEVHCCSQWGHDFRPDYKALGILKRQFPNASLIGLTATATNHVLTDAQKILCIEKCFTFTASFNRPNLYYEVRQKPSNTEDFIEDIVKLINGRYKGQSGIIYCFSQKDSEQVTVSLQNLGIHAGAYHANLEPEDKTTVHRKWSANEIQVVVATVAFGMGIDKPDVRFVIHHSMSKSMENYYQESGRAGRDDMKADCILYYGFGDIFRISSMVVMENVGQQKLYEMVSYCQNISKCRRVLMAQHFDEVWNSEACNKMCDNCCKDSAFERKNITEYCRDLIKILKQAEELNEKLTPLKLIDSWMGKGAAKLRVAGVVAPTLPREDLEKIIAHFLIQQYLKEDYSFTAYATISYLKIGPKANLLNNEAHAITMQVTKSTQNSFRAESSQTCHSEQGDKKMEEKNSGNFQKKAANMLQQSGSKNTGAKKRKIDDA
Method in brief: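 50 nM RECQ1T1 preincubated 15 min with compound in Tris pH 8.0 buffer with MgCl2, DTT, Tween-20 and 2.5 ug/ml poly(dI-dC); started with 200 nM TAMRA/BHQ-2 forked duplex and 2 mM ATP. Unwinding read as fluorescence (525/598 nm), two reads 2 h apart.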

[11] = Validation screen for inhibitors of Lassa infection (AID 463096; calls by dose curve; note: % is set by controls: 0 for no effect and ±100 for the full control effect)
[12] = Validation screen for small molecules that induce DNA re-replication in MCF 10A normal breast cells (AID 463097); note: 0% is about no effect; nearly all actives have a fitted effect of over 60% in size
Method in brief: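 Following 48 hr compound incubation (37 C, 5% CO2), MCF 10A cells receive Hoechst for 40 min at 37 C. Nuclei are then scanned (excitation 405 nm, emission 500-530 nm) for total fluorescence intensity.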

[13] = Quantitative high throughput screen for delayed death inhibitors of the malarial parasite plastid, 96 hour incubation (AID 488745);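 note: luciferase-expressing P. falciparum in erythrocytes at 2% hematocrit and 0.1% parasitemia; series mostly up to about 29 µM; % is set by controls: 0 for no effect and ±100 for the full control effect; nearly all actives have a fitted effect of over 70% in size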
Method in brief: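 Infected erythrocytes were added to compound in Albumax-supplemented RPMI 1640 at 0.1% parasitemia and 2% hematocrit (final), incubated 96 h at 37 C under 5% CO2, then luciferase reagent was added and luminescence measured.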

[14] = Quantitative high throughput screen for delayed death inhibitors of the malarial parasite plastid, 48 hour incubation (AID 488752); note: % is set by controls: 0 for no effect and ±100 for the full control effect; nearly all actives have a fitted effect of over 65% in size
Method in brief: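 Readout is firefly luciferase luminescence from a reporter integrated into the parasite genome, with lower signal taken as inhibited growth. Infected red cells (0.1% parasitemia, 2% hematocrit final) are cultured with compound for one 48 h cycle at 37 C.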

[15] = biological target: M-phase phosphoprotein 8 (Homo sapiens) (UniProt Q99549); assay: qHTS Validation Assay for Inhibitors for MPP8 Chromodomain Interactions with Methylated Histone Tails (AID 488949);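 note: 50 nM MPP8 with 50 nM peptide preformed then compounds added for 30 min; AlphaScreen signal from MPP8 chromodomain bound to biotinylated H3K9me3 peptide; top concentration of the series differs between compounds; % is set by controls: 0 for no effect and ±100 for the full control effect; nearly all actives have a fitted effect of over 55% in size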
Chain of M-phase phosphoprotein 8 (Homo sapiens) (Q99549 whole entry, looked up): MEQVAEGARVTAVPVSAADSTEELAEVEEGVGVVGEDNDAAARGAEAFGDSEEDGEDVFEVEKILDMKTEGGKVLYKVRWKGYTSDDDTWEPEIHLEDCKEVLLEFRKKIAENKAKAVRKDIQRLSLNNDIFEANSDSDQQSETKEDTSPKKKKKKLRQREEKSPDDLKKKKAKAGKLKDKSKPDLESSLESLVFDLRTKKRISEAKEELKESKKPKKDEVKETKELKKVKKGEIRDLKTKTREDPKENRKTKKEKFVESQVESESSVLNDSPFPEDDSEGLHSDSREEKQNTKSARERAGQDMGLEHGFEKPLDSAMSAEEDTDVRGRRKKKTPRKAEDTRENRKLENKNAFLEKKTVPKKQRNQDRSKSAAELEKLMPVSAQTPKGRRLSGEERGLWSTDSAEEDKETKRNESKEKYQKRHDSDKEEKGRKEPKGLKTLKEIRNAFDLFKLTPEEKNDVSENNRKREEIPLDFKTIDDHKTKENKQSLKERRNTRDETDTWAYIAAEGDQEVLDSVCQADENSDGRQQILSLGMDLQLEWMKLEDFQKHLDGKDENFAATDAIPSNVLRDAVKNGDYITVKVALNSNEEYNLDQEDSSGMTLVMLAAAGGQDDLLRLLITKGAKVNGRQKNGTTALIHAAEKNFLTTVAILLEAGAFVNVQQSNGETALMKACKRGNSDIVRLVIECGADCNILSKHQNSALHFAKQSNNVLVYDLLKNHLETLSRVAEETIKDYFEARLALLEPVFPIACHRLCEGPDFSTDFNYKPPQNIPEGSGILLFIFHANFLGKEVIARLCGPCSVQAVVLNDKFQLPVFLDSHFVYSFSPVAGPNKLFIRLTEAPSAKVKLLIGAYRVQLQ
Method in brief: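 Chemiluminescent proximity assay: histidine-tag capture via nickel acceptor beads, biotin peptide via streptavidin donor beads. Protein and peptide each at 50 nM, pH 7.4, with 30 min incubations at room temperature for complex formation, compound exposure and bead binding.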

[16] = biological target: Thyrotropin receptor (Homo sapiens) (UniProt P16473); assay: qHTS Assay for Antagonists of the Thyroid Stimulating Hormone Receptor (AID 488980); note: series mostly up to about 58 µM; 0% is about no effect
Chain of Thyrotropin receptor (Homo sapiens) (P16473 whole entry, looked up): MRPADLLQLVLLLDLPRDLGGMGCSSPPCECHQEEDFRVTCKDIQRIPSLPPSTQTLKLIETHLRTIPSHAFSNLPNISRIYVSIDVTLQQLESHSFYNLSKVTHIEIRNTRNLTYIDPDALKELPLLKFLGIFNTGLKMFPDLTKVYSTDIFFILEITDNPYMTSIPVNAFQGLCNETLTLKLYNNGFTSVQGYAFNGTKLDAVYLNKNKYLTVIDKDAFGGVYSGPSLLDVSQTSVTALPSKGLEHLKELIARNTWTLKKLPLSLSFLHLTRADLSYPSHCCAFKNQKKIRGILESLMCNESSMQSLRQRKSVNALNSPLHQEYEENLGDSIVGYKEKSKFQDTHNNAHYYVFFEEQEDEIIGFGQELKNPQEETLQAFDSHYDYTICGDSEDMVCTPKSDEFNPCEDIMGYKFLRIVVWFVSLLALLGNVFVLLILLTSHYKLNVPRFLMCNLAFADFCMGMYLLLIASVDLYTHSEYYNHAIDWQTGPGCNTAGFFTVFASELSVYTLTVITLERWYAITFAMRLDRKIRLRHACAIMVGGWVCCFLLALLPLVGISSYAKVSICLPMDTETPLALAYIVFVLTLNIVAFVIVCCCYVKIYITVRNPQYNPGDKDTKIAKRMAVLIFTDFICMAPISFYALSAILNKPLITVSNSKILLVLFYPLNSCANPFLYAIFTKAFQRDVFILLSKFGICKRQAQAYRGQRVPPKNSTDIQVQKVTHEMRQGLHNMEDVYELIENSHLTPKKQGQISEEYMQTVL
Method in brief: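 Inhibition of TSH-stimulated cAMP accumulation was quantified by homogeneous time-resolved FRET in TSHR-transfected HEK293 cells. Agonist: TSH, 4 nM final (EC80).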

[17] = biological target: Thyrotropin-releasing hormone receptor (Homo sapiens) (UniProt P34981); assay: qHTS for Small Molecule Agonists and Allosteric Enhancers of Human TRH Receptor: Validation Screen for Agonists (AID 493127;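 active = calcium activation more than 3 SD above the typical response in the agonist read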;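 note: intracellular calcium rise by fluo-8 fluorescence before TRH EC20 addition; 0% is about no effect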); conditions: TRH receptor agonist cell assay; at 2 µM; hits give high values
Chain of Thyrotropin-releasing hormone receptor (Homo sapiens) (P34981 whole entry, looked up): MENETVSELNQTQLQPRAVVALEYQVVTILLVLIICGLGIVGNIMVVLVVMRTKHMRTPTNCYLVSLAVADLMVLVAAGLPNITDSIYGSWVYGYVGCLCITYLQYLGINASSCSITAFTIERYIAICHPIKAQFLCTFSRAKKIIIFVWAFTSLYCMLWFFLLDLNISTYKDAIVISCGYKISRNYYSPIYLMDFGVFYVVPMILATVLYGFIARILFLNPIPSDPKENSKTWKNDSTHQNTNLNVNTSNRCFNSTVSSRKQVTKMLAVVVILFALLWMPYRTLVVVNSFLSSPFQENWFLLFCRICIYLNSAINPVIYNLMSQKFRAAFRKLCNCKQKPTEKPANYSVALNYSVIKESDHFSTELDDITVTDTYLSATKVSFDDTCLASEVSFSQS
Method in brief: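 Cells 2000/well, 10% FCS, 18 h 33.5C/5% CO2 → fluo-8 Ca dye, RT 30 min–1.5 h → FDSS baseline 10 × 1 s → compound added → 230 cycles (1 s/cycle) agonist mode. TRH controls.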

[18] = biological target: Galactokinase (Homo sapiens) (UniProt P51570); assay: qHTS Validation Assay for Inhibitors of Human Galactokinase (GALK) (AID 493189); note: 0% is about no effect
Chain of Galactokinase (Homo sapiens) (P51570 whole entry, looked up): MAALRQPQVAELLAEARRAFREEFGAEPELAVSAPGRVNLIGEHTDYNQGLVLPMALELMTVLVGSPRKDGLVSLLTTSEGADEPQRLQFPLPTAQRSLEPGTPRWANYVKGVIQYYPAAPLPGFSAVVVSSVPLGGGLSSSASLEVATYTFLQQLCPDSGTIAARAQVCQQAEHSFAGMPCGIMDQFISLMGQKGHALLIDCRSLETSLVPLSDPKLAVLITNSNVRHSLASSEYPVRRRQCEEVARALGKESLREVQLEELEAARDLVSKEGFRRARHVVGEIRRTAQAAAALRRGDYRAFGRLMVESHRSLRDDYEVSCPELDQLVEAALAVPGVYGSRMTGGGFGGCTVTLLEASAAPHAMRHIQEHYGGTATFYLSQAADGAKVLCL
Method in brief: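 Enzyme activity is inferred from ATP consumption: human GALK phosphorylates galactose (100 uM) using 35 uM ATP for 1 h at room temperature, and luciferase-based Kinase-Glo Plus reports unconsumed ATP.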

[19] = Validation screen for small molecules that induce DNA re-replication in SW480 colon adenocarcinoma cells (AID 504364); note: 0% is about no effect
Method in brief: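 250 cells/well; compound pinned in; 48 hr, 37 C, 5% CO2; Hoechst added, 40 min; nuclear fluorescence imaged, 405 ex / 500-530 em; re-replication scored as increase in high-intensity nuclei.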

[20] = biological target: Voltage-gated inwardly rectifying potassium channel KCNH2 (Homo sapiens) (UniProt Q12809); assay: qHTS Assay for Small Molecule Inhibitors of the Human hERG Channel Activity (AID 588834);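 note: top concentration of the series differs between compounds; % is set by controls: 0 for no effect and ±100 for the full control effect; lower thallium flux fluorescence means stronger hERG block; nearly all actives have a fitted effect of over 50% in size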
Chain of Voltage-gated inwardly rectifying potassium channel KCNH2 (Homo sapiens) (Q12809 whole entry, looked up): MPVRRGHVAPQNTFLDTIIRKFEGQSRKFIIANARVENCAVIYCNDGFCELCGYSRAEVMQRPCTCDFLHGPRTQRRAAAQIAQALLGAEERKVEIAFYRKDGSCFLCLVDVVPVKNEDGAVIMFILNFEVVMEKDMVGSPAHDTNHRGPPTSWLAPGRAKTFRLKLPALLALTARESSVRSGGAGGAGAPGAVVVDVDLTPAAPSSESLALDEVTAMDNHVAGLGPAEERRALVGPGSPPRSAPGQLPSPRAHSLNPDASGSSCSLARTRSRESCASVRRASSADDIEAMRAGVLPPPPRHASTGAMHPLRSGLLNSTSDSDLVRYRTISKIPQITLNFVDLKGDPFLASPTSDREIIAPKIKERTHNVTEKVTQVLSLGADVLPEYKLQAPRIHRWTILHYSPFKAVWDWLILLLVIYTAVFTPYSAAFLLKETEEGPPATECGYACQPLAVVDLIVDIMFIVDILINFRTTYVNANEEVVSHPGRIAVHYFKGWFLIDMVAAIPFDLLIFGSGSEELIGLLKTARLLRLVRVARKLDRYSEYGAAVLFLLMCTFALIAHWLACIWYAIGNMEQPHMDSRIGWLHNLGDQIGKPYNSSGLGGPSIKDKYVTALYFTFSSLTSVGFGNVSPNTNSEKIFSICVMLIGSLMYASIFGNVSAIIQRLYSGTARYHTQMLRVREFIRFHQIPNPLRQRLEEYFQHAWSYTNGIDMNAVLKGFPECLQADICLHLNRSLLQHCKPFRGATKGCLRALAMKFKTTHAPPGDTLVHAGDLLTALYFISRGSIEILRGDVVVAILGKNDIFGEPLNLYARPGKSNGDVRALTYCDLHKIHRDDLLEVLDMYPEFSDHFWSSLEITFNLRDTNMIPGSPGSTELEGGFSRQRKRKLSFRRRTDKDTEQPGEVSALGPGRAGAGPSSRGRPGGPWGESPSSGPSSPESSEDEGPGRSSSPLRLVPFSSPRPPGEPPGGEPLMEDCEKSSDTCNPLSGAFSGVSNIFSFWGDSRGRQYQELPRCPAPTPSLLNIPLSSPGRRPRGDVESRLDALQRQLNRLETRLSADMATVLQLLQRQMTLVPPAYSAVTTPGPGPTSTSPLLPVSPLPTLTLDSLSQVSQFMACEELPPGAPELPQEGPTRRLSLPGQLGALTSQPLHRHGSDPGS
Method in brief: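 Blockade is seen as reduced FluxOR thallium-flux fluorescence in U2OS cells expressing hERG from a BacMam construct, in Opti-MEM with 2% FCS. Concentration-response data fitted to the Hill equation for AC50.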

[21] = biological target: Tumor susceptibility gene 101 protein (Homo sapiens) (UniProt Q99816); assay: qHTS Assay for Iinhibitors of HIV-1 Budding by Blocking the Interaction of PTAP/TSG101: Hit Validation (AID 651600); note: % is set by controls: 0 for no effect and ±100 for the full control effect; nearly all actives have a fitted effect of over 70% in size
Chain of Tumor susceptibility gene 101 protein (Homo sapiens) (Q99816 whole entry, looked up): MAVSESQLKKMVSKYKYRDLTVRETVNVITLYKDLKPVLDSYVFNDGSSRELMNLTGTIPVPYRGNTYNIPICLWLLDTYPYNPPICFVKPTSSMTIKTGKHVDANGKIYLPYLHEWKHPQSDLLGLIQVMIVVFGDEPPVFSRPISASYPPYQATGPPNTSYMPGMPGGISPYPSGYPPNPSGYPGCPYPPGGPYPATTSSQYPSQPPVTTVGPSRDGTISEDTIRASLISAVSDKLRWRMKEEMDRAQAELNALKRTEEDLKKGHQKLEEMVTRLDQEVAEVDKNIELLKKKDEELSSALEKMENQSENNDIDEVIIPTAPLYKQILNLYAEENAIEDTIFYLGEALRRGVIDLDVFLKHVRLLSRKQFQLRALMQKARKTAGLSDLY
Method in brief: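 Measuring PTAP–Tsg101 interaction by FP: protein at 10 uM and fluorescent peptide at 50 nM (final), buffer 10 mM HEPES pH 7.5 with 0.15 M NaCl, 3 mM EDTA, 0.1 mM TCEP, 0.01% Tween 20; 20 min incubation, r.t.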

[22] = system: Zika virus NS2B-NS3 protease (unlinked); assay: Optimization of GU AMC qHTS for Zika virus inhibitors: Unlinked NS2B-NS3 protease assay (AID 1347151);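 note: series mostly up to about 52 µM; 0% = no-inhibitor control and -100% = no-enzyme control; nearly all actives have a fitted effect of over 80% in size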
Method in brief: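 In this qHTS, compounds acted on 25 nM unlinked Zika NS2B–NS3 in pH 8.0 Tris/Tween buffer. Cleavage of an AMC peptide ran 15 min at room temperature, to about 20% conversion.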

[23] = system: Zika virus NS2B-NS3 protease; assay: Primary screen GU AMC qHTS for Zika virus inhibitors (AID 1347154);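 note: 0% = no-inhibitor control and -100% = no-enzyme control; nearly all actives have a fitted effect of over 70% in size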
Method in brief: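 Unlinked Zika NS2B hydrophilic domain–NS3 protease complex at 25 nM in 10 mM Tris-HCl pH 8.0, 0.01% Tween 20, with an AMC peptide substrate. Fluorescence change (340/450 nm) over 15 min at room temperature, normalized to controls, fitted to 4-parameter Hill.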

[24] = Vero cells viability qHTS for Zika virus inhibitors (AID 1347167); note: % is set by controls: 0 for no effect and ±100 for the full control effect
Method in brief: (§1)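 Cells seeded at 2.5 x 10^5 cells/mL in DMEM with 4% FBS and attached overnight at 37 degrees C, then exposed to compound for 24 to 48 hours. Viability read as ATP content by CellTiter Glo luminescence.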

[25] = HepG2 cells viability qHTS for Zika virus inhibitors (AID 1347168); note: % is set by controls: 0 for no effect and ±100 for the full control effect
Method in brief: as §1

[26] = Tertiary RLuc qRT-PCR qHTS assay for Zika virus inhibitors (AID 1347169); note: top concentration of the series differs between compounds; % is set by controls: 0 for no effect and ±100 for the full control effect; nearly all actives have a fitted effect of over 55% in size
Method in brief: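 Inhibition of ZIKV-RLuc replication in Vero cells, read as Renilla luminescence 1-1.5 hrs after live-cell substrate addition, following 48-72 hrs infection at MOI 1-2 in presence of compound.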

[27] = Confirmatory qHTS for small molecule stabilizers of the endoplasmic reticulum resident proteome: Secreted ER Calcium Modulated Protein (SERCaMP) assay (AID 1508628); note: series mostly up to about 76 µM; % is set by controls: 0 for no effect and ±100 for the full control effect; nearly all actives have a fitted effect of over 40% in size
Method in brief: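 SH-SY5Y cells stably expressing GLuc-SERCaMP, treated 16 h with compound (primary 1.53, 7.67, 38.3 uM; confirmation 11 concentrations, up to 76.6 uM), then 100 nM thapsigargin for 4 h. Secreted Gaussia luciferase in medium read by coelenterazine luminescence.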

C=CCN1CCC2(C)c3cc(O)ccc3CC1C2C (configuration not stated)
active: Potency [5] 7.08 µM | Potency [6] 12.6 µM | Potency [8] 5.62 µM
inactive: outcome [1] | Potency [2] | Potency [3] | outcome [4] | Potency [7] | Potency [9] | Potency [10] | Potency [11] | Potency [12] | Potency [13] | Potency [14] | Potency [15] | outcome [16] | activation [17] 1.19% | outcome [18] | Potency [19] | Potency [20] | outcome [21] | outcome [22] | Potency [23] | Potency [24] | Potency [25] | Potency [26] | Potency [27]
